Out of some 5,500 compounds screened, about 2,000 (36%) were called active. Not shown: some 18% with an inconclusive outcome. Rule as the data show it: active = normalized growth mostly below about 0.91 (no sharp cut-off); inconclusive = no clear call, values can overlap the other calls; inactive = mostly above about 0.92. The list shows a part of the results.
Test: chemical genetic growth profiling, strain panel (AID 1159580);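 also: tested at 20 µM; growth read once vehicle control cultures reached saturation at 30 °C; 1 = growth at the plate median or of vehicle wells; lower values mean less growth of the strain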
Conditions: S. cerevisiae deletion strains, growth OD

Measured: normalized growth

COc1cc(NS(C)(=O)=O)ccc1Nc1c2ccccc2nc2ccccc12
inactive: locus YAL040C, strain CLN3, active compounds read low 0.985 | locus YCL061C, strain MRC1 (second series), active compounds read low 0.981 | locus YDR363W, strain ESC2, active compounds read low 0.916 | locus YER002W, strain NOP16, active compounds read low 0.989 | locus YGR078C, strain PAC10, active compounds read low 0.985 | locus YGR229C, strain SMI1, active compounds read low 0.955 | locus YNL128W, strain TEP1, active compounds read low 1.02 | locus YNL175C, strain NOP13, active compounds read low 1 | locus YNL197C, strain WHI3, active compounds read low 0.967 | locus YNL224C, strain SQS1, active compounds read low 0.98 | locus YNL322C, strain KRE1, active compounds read low 0.965 | locus YOR083W, strain WHI5 (second series), active compounds read low 0.975 | locus YPL055C, strain LGE1, active compounds read low 0.902

From PubChem BioAssay AID1159580 (chemical genetic matrix, 2015)
